Experimental findings from PubChem BioAssay AID2330 (Broad Institute, 2010) are described below.

The campaign covered roughly 37,000 compounds. About 2,800 (7.6%) were called active. Not shown: some 1% with an inconclusive outcome. What follows is part of a selection rich in actives, with near analogues and random picks from the rest. Unmarked numbers belong to inactive results. Rule as the data show it: active = inhibition above about 80%; inconclusive = no clear call, values can overlap the other calls; inactive = below that.

The assay in a line: NOMO-1 AML cell viability reduction, primary screen, STK33 inhibitor project, CellTiter-Glo luminescence (AID 2330). To be noted: NOMO-1 AML viability, 72 h, active compounds read high, concentration not given here.
As a reminder, the inhibition is the relative decrease from the control value, in per cent. Take `C[C@H]1CN([C@@H](C)CO)C(=O)Cc2cc(NC(=O)CCCCCC(=O)Nc3ccccc3N)ccc2O[C@@H]1CN(C)Cc1ccncc1`: the inhibition was 19.5%.
With `C[C@H]1CN([C@@H](C)CO)C(=O)c2cc(NC(=O)Nc3cccc4ccccc34)ccc2O[C@@H]1CN(C)C`, the inhibition is -2.04%.
`Cc1noc(C)c1NC(=O)Nc1ccc2c(c1)C(=O)N([C@@H](C)CO)C[C@H](C)[C@@H](CN(C)C)O2`: the inhibition was 17.2%.
Under `O=C(O)C1CC=CCC1C(=O)Nc1ccc(C(=O)N2CCCCC2)c(Cl)c1` (stereo not given) stands 2.77%; under `COc1ccc(NC(=O)Nc2ccc3c(c2)CC(=O)N([C@@H](C)CO)C[C@H](C)[C@@H](CN(C)S(=O)(=O)c2cn(C)cn2)O3)cc1`, -12.8%; under `CC(=O)c1cccc(NC(=O)CN(C)S(=O)(=O)c2ccc3ccccc3c2)c1`, 19.7%.
As for `C[C@H]1O[C@@H](O[C@H]2[C@@H](O)C[C@H](O[C@H]3[C@@H](O)C[C@H](O[C@H]4CC[C@]5(C)C6C[C@@H](O)[C@]7(C)[C@@H](C8=CC(=O)OC8)CC[C@]7(O)C6CC[C@@H]5C4)O[C@@H]3C)O[C@@H]2C)C[C@H](O)[C@@H]1O` (stereo not given in full), the figure is 112% (active).
Turning to `O=C(CSc1nc2ccccc2o1)Nc1ccccn1`, the inhibition is 2.56%.
As for `C[C@H](CO)N1C[C@H](C)[C@@H](CN(C)Cc2ccc(Cl)c(Cl)c2)Oc2c(NC(=O)C3CCCCC3)cccc2C1=O`, the figure is 102% (active).
Turning to `Cc1nnc(SCC(=O)N2CCc3ccccc32)n1-c1ccccc1`, the inhibition was 10%.
`COc1ccccc1NC(=O)CSc1n[nH]c(C)n1`: the inhibition is 4.79%.
As for `Cc1ccc(S(=O)(=O)Nc2ccc3c(c2)C(=O)N([C@H](C)CO)C[C@H](C)[C@H](CN(C)Cc2ccccc2)OCCCC[C@@H](C)O3)cc1`, the figure is 45.3%; as for `O=C(Nc1ccc(C23CC4CC(CC(C4)C2)C3)cc1)c1cccs1`, 1.68%.
For the molecule `Cc1ccc(S(=O)(=O)Nc2ccc3c(c2)C(=O)N([C@@H](C)CO)C[C@@H](C)[C@H](CN(C)Cc2ccc(C(F)(F)F)cc2)O3)cc1`, the inhibition was 118% (active).
For the molecule `CC(Sc1nc2ccccc2[nH]1)c1nc2ccccc2[nH]1` (stereo not given), the inhibition was 4.08%.
Under `O=C(Cn1cnc([N+](=O)[O-])n1)Nc1c(Cl)cccc1Cl` stands -1.21%; under `C[C@@H]1CN([C@@H](C)CO)C(=O)c2cccc(NC(=O)NC3CCCCC3)c2O[C@@H]1CN(C)CC1CCCCC1`, 15.8%; under `O=[N+]([O-])c1ccc(NCCNCc2cccnc2)cc1`, -20%.
As for `N#Cc1c(SCC(=O)Nc2ccccc2)ncc2cc3ccccc3nc12`, the figure is 110% (active).
Under `COc1ccc(NC(=S)NCc2cc(C)n(C)n2)cc1OC` stands 6.06%; under `C[C@@H]1CN([C@@H](C)CO)C(=O)Cc2cc(NC(=O)Nc3ccccc3)ccc2O[C@@H]1CN(C)S(=O)(=O)c1ccc(F)cc1`, 14.1%; under `CC(C)=CCCC1(C)C=Cc2c(ccc3c2[nH]c2cc(O)c(C)cc23)O1` (stereo not given), 108% (active).
Turning to `CCn1c2ccccc2c2nnc(SCC(=O)O)nc21`, the inhibition was 11.8%.
With `Cc1ccc(C)c(OCC(=O)Nc2ccccc2C#N)c1`, the inhibition is 15.4%.
With `CC(C)NC(=O)N(C)C[C@@H]1Oc2c(NC(=O)c3nc4ccccc4s3)cccc2C(=O)N([C@H](C)CO)C[C@H]1C`, the inhibition was -10.2%.
As for `Cc1cc(=O)oc2cc(OC(C)C(=O)Nc3ccc(Cl)c(C(F)(F)F)c3)ccc12` (stereo not given), the figure is 4.93%; as for `O=C1C(=O)N(CCn2c3ccccc3c3nc4ccccc4nc32)c2ccccc21`, 119% (active).
Under `C[C@H](CO)N1C[C@H](C)[C@@H](CN(C)S(=O)(=O)c2ccc(Cl)cc2)Oc2ccc(NS(=O)(=O)c3cn(C)cn3)cc2C1=O` stands 13.1%; under `Nc1nnc(SCCN2C(=O)c3ccccc3S2(=O)=O)s1`, 32.8%.
For the molecule `Cc1ccc(S(=O)(=O)N(C)C[C@@H]2Oc3ccc(NS(=O)(=O)c4c(C)noc4C)cc3CC(=O)N([C@H](C)CO)C[C@H]2C)cc1`, the inhibition is -13.6%.
Under `COc1ccc(-c2cc(C(F)(F)F)n3nc(C(=O)NCCCN4CCOCC4)cc3n2)cc1OC` stands 2.66%; under `CC(C)(C)c1ccc(Cn2c(=N)n(CC(=O)O)c3ccccc32)cc1`, 31%.
Under `CCOC(=O)c1nnn(-c2nonc2-n2cccc2)c1CN1CCOCC1` stands 24.9%.
Under `Cc1ccc(S(=O)(=O)N(C)C[C@@H]2Oc3c(NC(=O)C4CCCCC4)cccc3C(=O)N([C@H](C)CO)C[C@H]2C)cc1` stands 16.1%; under `C[C@H]1CN([C@@H](C)CO)C(=O)c2cc(NC(=O)Cn3cnnn3)ccc2O[C@H]1CN(C)Cc1ccc(C(=O)O)cc1`, 30.7%; under `COC(=O)c1scc(S(=O)(=O)C(C)(C)C)c1-n1cccc1`, 100% (active).
In the case of `COc1ccc(N(CC(=O)Nc2ccccc2F)S(C)(=O)=O)cc1`, the inhibition is 40.4%.
As for `C[C@H]1CN([C@@H](C)CO)C(=O)c2cccc(NS(C)(=O)=O)c2O[C@@H]1CN(C)C(=O)Nc1ccc(F)cc1`, the figure is -0.485%; as for `Cc1sc2ncnc(SCC(=O)Nc3ccccc3)c2c1-c1ccccc1`, 26.6%.
In the case of `COc1ccccc1CCNC(=O)c1cnccn1`, the inhibition was 4.1%.
